# L3MBTL1 inh: qHTS Assay for the Inhibitors of L3MBTL1; Potency, µM (highest dose often 57.1 µM), inactives show top-dose activity, negative = inhibition, most hits filed as inhibitors; AlphaScreen L3MBTL1–H3K9me1 peptide binding; 230,000 tested, 0.66% active; also: % is scaled to controls: 0 for no effect and ±100 for the full control effect; nearly all actives have a fitted effect of over 60% in size
#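 First, the protein-peptide complex forms for 30 min at room temperature (L3MBTL1 50 nM, biotinylated H3K9me1 peptide 75 nM). Next, compounds are pin-transferred and incubated 30 min. Finally, AlphaScreen beads are added and read after 30 min.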
# JMJD2A Tudor inh: qHTS Assay for Inhibitors of JMJD2A-Tudor Domain | Lysine-specific demethylase 4A (Homo sapiens), O75164 | AlphaScreen JMJD2A-Tudor / H3K4me3 peptide binding | Potency, µM (titrated, usually from 114 µM), for inactives: top-dose activity change, negative = inhibition, hits mostly inhibitors | 390,000 tested, 4.4% active | AID 504339, 2011; also: % is scaled to controls: 0 for no effect and ±100 for the full control effect; nearly all actives have a fitted effect of over 50% in size
# BAZ2B block: qHTS Assay for Inhibitors of BAZ2B | AlphaScreen BAZ2B-H3K14Ac peptide displacement | Bromodomain adjacent to zinc finger domain protein 2B (Homo sapiens), Q9UIF8 | 360,000 tested, 4.4% active | Potency, µM (top dose mostly 114 µM), for inactives: at the top dose activity change, negative = inhibition, actives largely listed as inhibitors; also: % is scaled to controls: 0 for no effect and ±100 for the full control effect; nearly all actives have a fitted effect of over 60% in size
# Target sequence (Q9UIF8 whole entry, looked up, the tested form may be a part): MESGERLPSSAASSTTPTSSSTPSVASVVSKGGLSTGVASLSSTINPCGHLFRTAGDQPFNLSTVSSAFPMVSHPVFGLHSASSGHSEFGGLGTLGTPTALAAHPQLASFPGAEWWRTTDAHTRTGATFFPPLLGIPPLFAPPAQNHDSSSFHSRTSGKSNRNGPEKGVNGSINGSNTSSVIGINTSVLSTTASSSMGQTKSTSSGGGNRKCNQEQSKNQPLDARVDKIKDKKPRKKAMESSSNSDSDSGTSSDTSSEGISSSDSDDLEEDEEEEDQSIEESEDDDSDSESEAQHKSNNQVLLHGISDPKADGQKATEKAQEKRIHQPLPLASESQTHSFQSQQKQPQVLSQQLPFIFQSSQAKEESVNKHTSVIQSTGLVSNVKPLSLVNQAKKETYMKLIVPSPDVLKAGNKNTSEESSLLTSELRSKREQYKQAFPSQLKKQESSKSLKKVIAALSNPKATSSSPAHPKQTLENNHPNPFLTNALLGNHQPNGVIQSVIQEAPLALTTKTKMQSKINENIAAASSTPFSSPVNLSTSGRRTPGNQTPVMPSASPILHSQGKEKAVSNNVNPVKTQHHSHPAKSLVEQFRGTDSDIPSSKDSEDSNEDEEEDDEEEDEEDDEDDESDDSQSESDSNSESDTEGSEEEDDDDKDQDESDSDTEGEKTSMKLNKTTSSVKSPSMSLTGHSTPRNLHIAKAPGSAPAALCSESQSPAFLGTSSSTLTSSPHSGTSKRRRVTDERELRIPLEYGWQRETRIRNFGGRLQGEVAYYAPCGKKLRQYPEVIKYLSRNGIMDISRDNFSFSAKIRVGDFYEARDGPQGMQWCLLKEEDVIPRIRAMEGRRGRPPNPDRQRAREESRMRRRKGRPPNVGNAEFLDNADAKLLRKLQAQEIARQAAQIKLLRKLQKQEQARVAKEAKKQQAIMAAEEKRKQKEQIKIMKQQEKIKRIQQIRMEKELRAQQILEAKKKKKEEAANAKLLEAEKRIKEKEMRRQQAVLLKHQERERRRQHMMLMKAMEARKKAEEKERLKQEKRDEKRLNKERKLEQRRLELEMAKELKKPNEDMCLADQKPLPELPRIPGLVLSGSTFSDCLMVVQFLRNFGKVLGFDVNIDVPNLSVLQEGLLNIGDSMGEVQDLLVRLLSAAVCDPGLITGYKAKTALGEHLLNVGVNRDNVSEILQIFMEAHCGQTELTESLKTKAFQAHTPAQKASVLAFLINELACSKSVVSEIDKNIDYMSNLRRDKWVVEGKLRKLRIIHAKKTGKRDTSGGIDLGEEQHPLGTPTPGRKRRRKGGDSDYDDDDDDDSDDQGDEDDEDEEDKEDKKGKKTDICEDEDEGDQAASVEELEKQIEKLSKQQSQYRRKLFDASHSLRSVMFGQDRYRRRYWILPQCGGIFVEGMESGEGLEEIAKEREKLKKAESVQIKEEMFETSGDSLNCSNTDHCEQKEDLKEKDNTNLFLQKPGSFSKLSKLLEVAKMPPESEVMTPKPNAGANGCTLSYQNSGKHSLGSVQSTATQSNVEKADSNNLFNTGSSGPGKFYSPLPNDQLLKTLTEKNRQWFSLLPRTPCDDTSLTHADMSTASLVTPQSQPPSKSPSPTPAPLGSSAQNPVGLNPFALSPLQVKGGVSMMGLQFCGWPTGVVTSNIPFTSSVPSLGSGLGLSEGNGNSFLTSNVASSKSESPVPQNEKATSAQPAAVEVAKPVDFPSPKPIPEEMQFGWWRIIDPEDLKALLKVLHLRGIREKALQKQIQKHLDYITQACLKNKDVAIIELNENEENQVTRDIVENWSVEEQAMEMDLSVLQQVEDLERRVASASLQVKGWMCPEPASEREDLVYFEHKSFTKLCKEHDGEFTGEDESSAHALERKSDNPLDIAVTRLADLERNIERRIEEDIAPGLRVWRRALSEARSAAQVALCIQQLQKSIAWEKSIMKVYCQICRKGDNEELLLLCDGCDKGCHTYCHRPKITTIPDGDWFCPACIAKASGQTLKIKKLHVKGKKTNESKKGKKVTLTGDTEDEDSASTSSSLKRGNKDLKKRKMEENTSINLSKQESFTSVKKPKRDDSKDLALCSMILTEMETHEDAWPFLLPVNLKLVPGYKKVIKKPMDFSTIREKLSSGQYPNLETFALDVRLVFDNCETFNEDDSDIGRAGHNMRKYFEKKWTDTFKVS
#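 Protein-peptide AlphaScreen: BAZ2B 50 nM, b-H3K14Ac 50 nM, 1x PBS pH 7.4 + 0.01% Tween-20. Preincubation 30 min RT; cpd 30 min RT (top 110 uM); beads 20 min RT, light-protected.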
# HP1b chromo inh: HTS for Inhibitors of HP1-beta Chromodomain Interactions with Methylated Histone Tails; AlphaScreen HP1-beta / biotin-H3K9me3 peptide binding; Potency, µM (series often up to 114 µM), for the others: top-dose activity change, negative = inhibition, most hits filed as inhibitors; 390,000 tested, 0.56% active; also: nearly all actives have a fitted effect of over 70% in size
#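 Compound inhibition of the preformed complex between 50 nM HP1-beta and 50 nM biotinylated H3K9me3 peptide was read by AlphaScreen. Buffer was PBS pH 7.4 with 0.01% Tween-20. Incubations ran 30 min at room temperature, with 10 ug/mL donor/acceptor beads.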
# PLK1 PBD block: qHTS for Inhibitors of PLK1-PDB (polo-like kinase 1 - polo-box domain): Primary Screen; Plk1 PBD binding of FITC phosphopeptide, fluorescence polarization; Potency, µM, for inactives: max response, negative = inhibition, most hits filed as inhibitors; 360,000 tested, 2.8% active; Serine/threonine-protein kinase PLK1 (Homo sapiens), P53350; also: series mostly up to about 57 µM; % is scaled to controls: 0 for no effect and ±100 for the full control effect; nearly all actives have a fitted effect of over 65% in size
# VDR inh: Inhibitors of the vitamin D receptor (VDR): qHTS | AID 504847, 2011 | Potency, µM, without a hit: max response, negative = inhibition, hits mostly inhibitors | 400,000 tested, 0.93% active | VDR-SRC2-3 peptide fluorescence polarization, 2 h | Vitamin D3 receptor (Homo sapiens), P11473; also: % is scaled to controls: 0 for no effect and ±100 for the full control effect
#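 Compounds are added to VDR with labelled SRC2-3 coactivator peptide and held 2 h at room temperature. Inhibition of the VDR–peptide interaction is then read as a change in fluorescence polarization.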
# Starred values were filed as active, the others as inactive; ? = inconclusive; · = no result shown; [ ] = another dose, or the depositor's remark. In the library only some 6.9% were active in any assay of this set; here they are far more common. Calls follow the shape of the dose curve; as a rule, active = well fitted curve in the direction sought with a large enough effect; inconclusive = small, poorly fitted or top-dose-only effect, or another doubt; inactive = no such curve, though single readings can be large; an effect the other way counts as inactive or inconclusive. Potency is read from the fitted curve at half-maximal effect.
SMILES,L3MBTL1 inh,JMJD2A Tudor inh,BAZ2B block,HP1b chromo inh,PLK1 PBD block,VDR inh
COc1ccc(N(C)C(=O)C2CCCN2S(=O)(=O)c2cccc3nsnc23)cc1 (stereo unspecified),·,-17%,-3%,20%,-13%,-25%
COCCCNCCCCOc1c(Cl)cc(C)cc1Br,-4%,2.5µM*,22µM*,?,-2%,11%
Brc1cccc(OCCCCN2CCCCC2)c1,-9%,50µM*,?,?,-2%,-8%
CCCCOc1ccc(C2OC34CCCCC3C(C#N)(C#N)C2(C#N)C(=N)O4)cc1 (stereo unspecified),·,?,-11%,36%,21µM*,?
CCCCOc1c(Br)cc(/C=C2\N=C(C)OC2=O)cc1OCC,-2%,3%,-7%,43%,-26%,?
COCCNc1nc(-c2ccc(C(=O)N(C)C)cc2)nc2ccccc12,·,·,·,·,·,23%
CNc1cc(C(F)(F)F)nc(-c2ccccn2)n1,-7%,?,-1%,31%,0%,-8%
Cn1cccc1-c1cc2n(n1)CCC(=O)N2CCCC(=O)NCc1cccc(Cl)c1,·,-34%,?,-1%[57 µM],·,9%
CSc1ccc(CN2CCC(n3nccc3NC(=O)c3ccccc3C)CC2)cc1,·,-30%,-13%,5%,30µM*,-21%
COc1ccc(NCc2nn(CC(=O)c3ccc(Br)cc3)c3[n+]2CCCCC3)cc1,-19%,45µM*,35µM*,-17%,-17%,-20%
O=S1(=O)C2CC3C=CC2(O3)C(O)C(Cc2ccccc2)N1Cc1cccc(C(F)(F)F)c1 (stereo unspecified),·,-6%,·,45%,·,-15%
CCCOc1ccccc1-n1sc2c(c1=S)-c1cc(OC)cc3c1N(C(=O)C3=O)C2(C)C,·,2.5µM*,2µM*,-81%,?,?
COc1ccc(C(=O)O)nc1C,52%,5.6µM*,15%,0%,-3%,-6%
Cc1ccc2nc(-c3ccc(NC(=O)CSCC(=O)O)cc3)sc2c1,3%,-13%,-12%,12%,?,-21%
CC1Cc2cc(/C(O)=C3/C(=O)C(=O)N(CCCn4ccnc4)C3c3ccco3)ccc2O1 (stereo unspecified),0%,32µM*,?,-6%,-6%,-1%
CCCCOc1cccc(C(=O)N(Cc2ccccc2)C2CCS(=O)(=O)C2)c1 (stereo unspecified),·,-19%,-2%,7%,-8%,-12%
CCOC(=O)c1ccc(NC(=O)c2ccc(CN3C(=O)CCn4nc(C)cc43)cc2)cc1,·,-14%,19%,64%,·,5%
COc1ccccc1-c1nnc(NC(=O)c2ccc(S(=O)(=O)N3CCOCC3)cc2)o1,·,79µM*,17%,39%,-8%,-4%
O=C1/C(=C\c2ccccn2)SC(=S)N1c1ccc(S(=O)(=O)Nc2nccs2)cc1,·,18µM*,50µM*,?,?,-5%
COc1ccccc1NCC(=O)c1ccc(Cl)cc1,·,?,?,?,-12%,79µM*
CCC(=O)c1ccc(OCCn2cnc3ccccc32)cc1,1%,79µM*,-26%,5%,?,?
CC12CC3(C)CC(C)(C1)CC(C(=O)Nc1nn[nH]n1)(C2)C3,·,50µM*,?,11%,0%,2%
NC(=O)C1CCCN(C(=O)c2ccc3c(c2)NC(=O)CS3)C1 (stereo unspecified),-1%,3%,-3%,50%,3%,-8%
CCn1nnc(NC(=S)NC(=O)c2ccc(-c3cccc(Cl)c3)o2)n1,-5%,-41%,-31%,?,21µM*,-21%
COc1ccc(NC(=O)Cc2coc3cc(C)c(C(C)C)cc23)cc1S(=O)(=O)N1CCOCC1,-6%,-30%,?,8%,7%,-2%
SMILES,L3MBTL1 inh,JMJD2A Tudor inh,BAZ2B block,HP1b chromo inh,PLK1 PBD block,VDR inh
CCSc1nnc(NC(=O)C(C(F)(F)F)C(F)(F)F)s1,1%,-31%,-35%,23%,13µM*,-9%
O=Cc1cc2ccccc2nc1SCCCF,19%,1%,13%,31%,-6%,-4%
CSCCC(=O)Nc1nc(-c2ccccn2)cs1,·,89µM*,20µM*,9%,?,?
Cc1ccc(S[C@@H](CCN2CC[C@H](NC(=O)OCc3ccccc3)CCC2=O)c2ccccc2)cc1,-3%,25µM*,-8%,30%,?,-1%
COc1ccccc1Cc1c(-c2ccc(F)cc2)nc2ccc(Br)cn12,·,·,·,·,-7%,·
N#CC1(NC(=O)CSc2nnc3n2CCCCC3)CCCCC1,6%,4%,·,41%,2%,-13%
CC(=O)Nc1ccc(S(=O)(=O)NNC2=NS(=O)(=O)c3ccccc32)cc1,·,-34%,71µM*,50%,-5%,-2%
Cc1ccc(S(=O)(=O)N(CC(=O)N/N=C/c2ccccc2C(=O)O)c2cc(Cl)cc(Cl)c2)cc1,-8%,-15%,?,25%,42µM*,-20%
CN(C)CCCOC(=O)COc1ccc(Br)cc1,-4%,-13%,-5%,25%,-2%,-10%
CCOc1ccc(C(=O)NCCc2sc3nc(-c4ccc(Cl)cc4)nn3c2C)cc1OCC,·,-12%,-19%,30%,·,7%
C=CCc1cc(C)ccc1OCC(O)CN1CCN(c2ccccc2)CC1 (stereo unspecified),2%,2.8µM*,50µM*,40µM*,-5%,2%
O=C(Nc1cc(S(=O)(=O)N2CCCC2)ccc1Cl)c1cc(F)c(F)c(F)c1F,13%,-15%,·,43%,-2%,8%
COc1ccc(Cn2c(CO)cnc2SCc2ccc(F)cc2)cc1,·,-31%,?,2%[57 µM],·,9%
CCCCCOCC1CC(C/C(C)=N/Nc2nc(-c3ccccc3)cs2)C(=O)O1 (stereo unspecified),-5%,?,?,3%,21µM*,?
COc1ccccc1N1CCN(CC(=O)Nc2ccc(CN3CCCCC3)cc2)CC1,-1%,4µM*,50µM*,?,-1%,12%
COc1cc(OC)c2c(-c3ccccc3)cc(=O)oc2c1C(CCN1CCCCC1)c1ccc(N(C)C)cc1 (stereo unspecified),·,11µM*,16µM*,?,-8%,-4%
C/C(=N\NC(=O)c1ccc(NS(=O)(=O)c2cccs2)cc1)c1ccc(O)cc1O,-17%,-16%,10µM*,36%,2%,2%
CCN(c1ccccc1)S(=O)(=O)c1cc(-c2onc(C)c2C)ccc1OC,·,8%,-10%,32%,·,4%
COc1ccc(CCNC(=S)NC2CCN(Cc3ccccc3)CC2)cc1,·,-17%,-20%,-1%,30µM*,23%
CC1C(=O)CCC1(C(=O)O)c1ccccc1 (stereo unspecified),1%,10%[11.4 µM],13%,1%,24µM*,-7%
